Screening data: PubChem, Broad Institute
Compounds with a hit are over-represented: about 1.8% of the library has one in this group of screens.
EWS-Fli inh: EWS/Fli transcriptional activity inhibition; AID 651661; inhibition, % at 12.6 µM; A673 NR0B1-luciferase reporter, viability-normalised; 350,000 compounds, 0.67% hits;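 active = mean inhibition of at least 50% after viability correction, with every replicate also passing that limit; inconclusive = mean reaches 50% but only one of two replicates passes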;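 also: firefly luciferase signal divided by Alamar Blue viability fluorescence both relative to DMSO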
LGR2 antag: blocks bursicon-induced cAMP signaling via Drosophila LGR2; HEK293 LGR2, CRE-luciferase, bursicon-stimulated, 4 h; inhibition, % at 9.99 µM; 380,000 compounds, 0.35% hits;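 active = drop in luminescence signal, shown as inhibition above about 50% in the replicate tests, limit read from the data, passing the limit was not always enough; inconclusive = probably only some replicates passing the limit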;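 also: agonist challenge used bursicon conditioned medium at about half maximal strength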
F508del corr: correctors of CFTR F508del function in bronchial epithelial cells; 350,000 compounds, 0.36% hits; CFBE cells, YFP halide quenching; stimulated with forskolin plus potentiator P3; % fluorescence drop versus neutral controls; AID 720511; activity (quench increase), % at 7.58 µM;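 active = mean added fluorescence quench of at least 8% versus neutral control, with both replicates also reaching 8%; inconclusive = only one of the mean or replicate conditions met; inactive = mean below 8% and not both replicates reaching 8%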;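 also: cells transiently co-express mutant CFTR-F508del with the halide-sensitive YFP; corrector assay measuring rescue of mutant channel to the surface after 24 h compound exposure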
PAX8 reporter: PAX8 transcriptional activity inhibition; RMG-I TPO-luciferase reporter, SteadyGlo, 24 h; inhibition, % at 12.6 µM; AID 652154; 360,000 compounds, 1.2% hits;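 active = mean replicate inhibition at least 60% with every replicate also reaching 60%; inconclusive = only one of the two criteria is met; inactive = mean below 60% and not all replicates reaching 60%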;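 also: luciferase light reporting Pax8 driven TPO promoter activity; plate controls were median of neutral control wells for no effect and mitoxantrone controls for full effect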
The depositor's hits bear a star; u = inconclusive; x = not tested or not shown.

SMILES | EWS-Fli inh | LGR2 antag | F508del corr | PAX8 reporter
Cc1noc(C)c1S(=O)(=O)Nc1ccc2c(c1)C(=O)N([C@H](C)CO)C[C@H](C)[C@H](CN(C)Cc1ccc(C(=O)O)cc1)OCCCC[C@H](C)O2 | -8 | -6 | 0 | -2
Cc1cc(C)c2c(c1)/C(=N/NC(=O)c1ccc(O)cc1)CCC2 | 4 | 2 | -2 | 19
Cc1ccc(S(=O)(=O)Nc2ccc3c(c2)CC(=O)N([C@@H](C)CO)C[C@H](C)[C@@H](CN(C)C(=O)Nc2ccc(C(F)(F)F)cc2)O3)cc1 | 9 | 8 | 2 | 88*
Cc1ccc(S(=O)(=O)Nc2ccc3c(c2)C(=O)N([C@@H](C)CO)C[C@@H](C)[C@@H](CN(C)Cc2ccc(C(F)(F)F)cc2)OCCCC[C@H](C)O3)cc1 | 28 | 25 | 2 | 87*
CN(C)CCNc1ccc(CO)c2sc3ccc(O)cc3c(=O)c12 | 43 | x | 7 | 96*
COc1cc(-c2noc(C)c2/C=C/c2ccc(N)cc2)cc(OC)c1OC | 57* | -8 | 2 | 79*
O=C(Nc1cccc(Cl)c1)Nc1cc(S(=O)(=O)N2CCCCC2)ccc1Cl | 23 | 34 | 1 | 75*
COc1ccc(C(C#N)=C2C=CC(=NO)C=C2)cc1 | 6 | -10 | -3 | -35
COc1cccc(S(=O)(=O)N2CC[C@@H]3[C@H](CO)Nc4ccc(C5=CCCCC5)cc4[C@@H]32)c1 | -1 | 0 | 5 | 91*
N=c1ccn(CC(=O)c2ccc(-c3ccccc3)cc2)cc1 | 31 | 18 | 5 | 83*
Cc1noc(C)c1S(=O)(=O)N(C)C[C@@H]1OCCCC[C@H](C)Oc2ccc(NC(=O)Nc3ccc(F)cc3)cc2C(=O)N([C@H](C)CO)C[C@@H]1C | 6 | 3 | 2 | 61*
Cc1ccc(/C=C/C(=O)N2CCN(S(=O)(=O)c3ccc(C)c(C)c3)CC2)o1 | x | -2 | x | 11
COc1ccc(C2=C(C=C(C#N)C#N)C(c3ccccc3C)c3ccccc3O2)cc1OC (configuration not stated) | 18 | -16 | 1 | 65*
Cc1nc(SCC(=O)Nc2nccs2)c(C#N)c(C)c1C | 72* | -22 | 1 | 0
COc1ccc(C(=O)NC(C)c2ccc(-n3ccnc3)cc2)cc1[N+](=O)[O-] (configuration not stated) | x | -5 | 1 | -8
COc1cc(/C=C/C(=O)c2ccc3c(c2)OCCO3)cc(Br)c1OCC(=O)N(C)C | 61* | 60* | -4 | 7
CN1CCN(c2nc(-c3ccccc3O)nc3ccccc23)CC1 | 2 | 3 | 2 | 1
Cc1cc(/C=C2\SC(=S)N(C)C2=O)c(C)n1-c1ccccc1O | -60 | -32 | -3 | -127
COc1ccccc1C(=O)Nc1ccc2c(c1)CN(C(=O)CSC)CC2 | -21 | 2 | 0 | -22
C[C@@H]1CCCCO[C@H](CN(C)S(=O)(=O)c2ccc(Cl)cc2)[C@H](C)CN([C@@H](C)CO)C(=O)c2cc(N(C)C)ccc2O1 | -1 | -9 | -1 | 77*
O=C1C(Cl)=C(NCCc2ccccc2)C(=O)c2ccccc21 | -14 | -23 | -8 | -13
CC(Cc1c[nH]c2ccccc12)NC(=O)OCCCl (configuration not stated) | 3 | 14 | -3 | 11
COc1cc(C(=O)c2cocc2C(=O)c2ccc3c(c2)OCO3)cc(OC)c1OC | 50 | 0 | 13* | 17
Cc1ccc(CNS(=O)(=O)c2ccc3oc(C(=O)O)c(C)c3c2)cc1 | x | 11 | x | x
C=CC[N+](C)(C)CC(=O)OCc1ccccc1 | -5 | 3 | 4 | 14
SMILES | EWS-Fli inh | LGR2 antag | F508del corr | PAX8 reporter
Cc1noc(C)c1S(=O)(=O)Nc1ccc2c(c1)C(=O)N([C@@H](C)CO)C[C@@H](C)[C@H](CN(C)Cc1ccc(C(F)(F)F)cc1)OCCCC[C@H](C)O2 | x | -4 | 3 | 64*
CCOC(=O)C1=CN(Cc2ccco2)S(=O)(=O)NC1c1ccc(C(F)(F)F)cc1 (configuration not stated) | 5 | 0 | 8.1* | 13
COc1ccc(N=Nc2ccc3ccccc3c2)c(O)c1 | 33 | 60* | 0 | -74
O=C(c1ccncc1)N1CCN(c2cc(-c3ccccc3)nc3cc(-c4cccc(Cl)c4)nn23)CC1 | 20 | -12 | 2 | 68*
COc1ccc(-c2ccc3c(c2)O[C@@H](CN(C)C)[C@H](C)CN([C@H](C)CO)S3(=O)=O)cc1 | 5 | -1 | -1 | x
Cc1n[nH]c(C)c1CCC(=O)N/N=C/c1c[nH]c2ccccc12 | 8 | -7 | 0 | 25
CCCCc1c(-c2ccccc2OC)ncn1Cc1ccc(C)cc1 | 35 | 27 | 2 | 61*
COc1cc(C(O)c2nc(-c3ccccc3C)cs2)ccc1F (configuration not stated) | 6 | -11 | -5 | 6
COc1ccc(-c2onc3ccc(Br)cc23)cc1 | x | 14 | x | -15
CCN(CC)c1ccc2nc3ccc(N)cc3[n+](-c3ccccc3)c2c1 | 28 | 59* | 5 | x
CCc1ccc(OCCNc2cc(N3CCNC(C)C3)ccc2[N+](=O)[O-])cc1 (configuration not stated) | 32 | -20 | 13* | 18
CC(C)n1c2ccccc2c2cc([N+](=O)[O-])ccc21 | 0 | 13 | x | -2
C[C@H](CO)N1C[C@H](C)[C@H](CN(C)Cc2ccc(Cl)c(Cl)c2)OCCCC[C@H](C)Oc2ccc(NC(=O)Nc3ccccc3)cc2C1=O | -4 | 10 | -2 | 100*
Oc1c(I)cc(I)c2cccnc12 | 52* | x | 3 | 100*
Cn1c(=O)c2nc(NCc3ccccc3)cnc2n(C)c1=O | 6 | 5 | -2 | x
Cc1noc(C)c1S(=O)(=O)Nc1ccc2c(c1)C(=O)N([C@@H](C)CO)C[C@H](C)[C@@H](CN(C)Cc1ccc(C(F)(F)F)cc1)OCCCC[C@@H](C)O2 | x | -7 | 3 | 72*
C=C1C(=O)C23C(O)C1CCC2C12COC3(O)C(O)C1C(C)(C)CCC2O (configuration not stated) | 68* | x | -17 | x
Cc1ccc(S(=O)(=O)N(C)C[C@H]2OCc3cnnn3CCCC(=O)N([C@H](C)CO)C[C@H]2C)cc1 | 6 | 6 | -3 | u
CO[C@H]1CN(C)C(=O)c2ccc(NC(=O)C3CCC3)cc2OC[C@@H](C)N(C(=O)NC(C)C)C[C@H]1C | -5 | 8 | 2 | x
COc1ccc(C(=O)Nc2nc3ccccc3s2)c(OC)c1 | 91* | 103* | 5 | 106*
Cc1ccc(-c2nnc(Nc3ccccc3)o2)cc1 | 63* | 90* | 2 | x
COc1ccccc1NC(=O)N1C[C@H](O)COC[C@@H]2O[C@@H](CC(=O)N3CCC(Cc4ccccc4)CC3)CC[C@H]21 | 0 | 1 | -2 | 13
COc1ccc(S(=O)(=O)Cc2ccc(C(=O)NC(C)C)o2)cc1 | 4 | 3 | 2 | -4
C[C@@H]1CCCCO[C@@H](CN(C)CC2CCCCC2)[C@@H](C)CN([C@@H](C)CO)C(=O)c2cc(NC(=O)Nc3ccc(F)cc3)ccc2O1 | -3 | -1 | 0 | -15
